Compound activity as filed in PubChem.
The list is not random: actives were taken first. Their share in the collection is about 6.5%.
IL-1B inflam inh – blocks inflammasome-driven IL-1 beta release; THP-1 LPS/ATP IL-1B secretion, AlphaLISA, 16 h; stronger effect = lower value; activity change, % at 57.5 µM; hit rate 4.7% among 360,000; AID 743279; in the data active = activity change below about -50%; inconclusive = mostly about -30% to -49%
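THP-1 cells pretreated 1 hr with compounds (up to 57.5 uM final), then stimulated with LPS (250 ng/mL final) plus ATP (1.25 mM final); secreted IL-1B measured by AlphaLISA after 16 hr, decreased signal indicating inhibition.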
TGFb inhibitor – TGF-b pathway inhibition; HepG2 CAGA-GFP TGF-b/SMAD3 reporter, GFP fluorescence, 18 h; TGF-beta stimulated, 500 pg/mL final; Potency, µM (series often up to 46.1 µM), most hits filed as inhibitors; hit rate 1.2% among 410,000; note: nearly all actives have a fitted effect of over 65% in size
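Using HEPG2 CAGA-GFP reporter cells at 1000 cells/well, we pinned test compounds, stimulated with recombinant TGF-beta (500 pg/mL final) and measured total well GFP after 18 h.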
HT1080NT lethal – kills 2HG-producing HT-1080-NT fibrosarcoma cells; HT-1080-NT fibrosarcoma viability, CellTiter-Glo ATP luminescence, 48 h; Potency, µM (series often up to 46.1 µM), most hits filed as cytotoxic; hit rate 1.6% among 360,000; AID 686970;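 note: NT is the 2HG producing partner of a matched IDH1 knockdown line; nearly all actives have a fitted effect of over 55% in size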
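HT-1080-NT; 750 cells/well; 5% FBS RPMI; 48 h compound, 37 degrees C; CellTiter-Glo luminescence; curve fitting and curve-class assignment.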
HT1080 IDH1KD tx – toxicity to HT-1080 IDH1 knockdown cells (counter line); HT-1080 IDH1 knockdown viability, ATP luminescence, 48 h; Potency, µM (series often up to 46.1 µM), hits mostly cytotoxic; hit rate 2% among 360,000
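HT-1080-IDH1KD cells (IDH1 knocked down), 750/well in RPMI with 5% FBS, treated with compound 48 h at 37 degrees C. Viability by CellTiter-Glo luminescence, normalised to DMSO and no-cell wells; concentration-response curves classed.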
HepG2 tox – HepG2 cytotoxicity, counter-screen for TGF-b inhibitors. HepG2 CAGA-GFP viability, ATP luminescence, 18 h. Potency, µM (highest dose often 46.1 µM), most hits filed as cytotoxic. hit rate 0.76% among 410,000. AID 588856
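HepG2 CAGA-GFP cells (1000/well, DMEM with 1% FBS) received compound, then TGF-beta at 500 pg/mL final, and were incubated 18 hours at 37 degrees C. Viability was read by CellTiter-Glo luminescence. Media-only wells were set as complete cell-killing and DMSO as no toxicity.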
Giardia kill – kills Giardia lamblia. Giardia lamblia trophozoite viability. activity change, % at 7.66 µM, hits read low. hit rate 0.15% among 340,000. AID 540267; in the data active = activity change below about -80%; inconclusive = between about -30% and that limit;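 note: parasites exposed to compound for two days anaerobically before the ATP read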
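ATP-content bioluminescence gauges trophozoite survival. Cells (100/well) receive compound and incubate anaerobically for 48 hrs at 37 deg C; detection reagent follows for 15-30 min at room temperature.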
Each line names hits and unclear results; the compound was inactive in the other large screens; ! = repeats disagree. Unless noted, calls come from the whole dose curve; as a rule, active = well fitted curve in the direction sought with a large enough effect; inconclusive = small, poorly fitted or top-dose-only effect, or another doubt; inactive = no such curve, though single readings can be large; an effect the other way counts as inactive or inconclusive.

COC(=O)C/C(N)=C(\C#N)C(=O)OC	none
CC1=NN(c2ccc(C)cc2)C(=O)/C1=C\C=C\c1ccccc1	IL-1B inflam inh -180.3, TGFb inhibitor inconclusive
O=S(=O)(c1ccccc1)[C@@]1(c2ccc(Br)cc2)C[C@@H]2ON=C(c3cccc(Br)c3)[C@@H]2C1	TGFb inhibitor inconclusive
O=C1NC(=O)C(=Cc2ccccc2[N+](=O)[O-])S1	IL-1B inflam inh inconclusive, HT1080NT lethal 21µM, HT1080 IDH1KD tx inconclusive
COc1ccc(Cl)cc1C(=O)NCCS(=O)(=O)N1CCN(c2ccccc2OC)CC1	TGFb inhibitor inconclusive (no result: IL-1B inflam inh, HT1080NT lethal, HT1080 IDH1KD tx, Giardia kill)
Cc1[nH]c2ccccc2c1C(=O)COC(=O)C1CCC1	none
COc1ccc(OCCSc2ncccn2)cc1	none
Cc1ccc2c(c1)c(/C=C/c1cc[n+](C)cc1)c(C)n2C	IL-1B inflam inh -63, HT1080NT lethal inconclusive, HT1080 IDH1KD tx inconclusive
O=C(NC1=NCCS1)c1cc(-c2cccnc2)nc2ccccc12	none
Cc1ccc(C)c(Nc2nc(-c3cccnc3)cs2)c1	IL-1B inflam inh -81
O=C(Nc1ccc(Cl)cc1F)c1cnc2sc(N3CCOCC3)nn2c1=O	none (no result: IL-1B inflam inh, HT1080NT lethal, HT1080 IDH1KD tx, Giardia kill)
COc1ccc(N2CCN(C(=S)NCCc3ccccc3)CC2)cc1	none
CC1(C)C2CCC(C2)C1(C)NC(=O)CNCC1CCCCC1 (configuration not stated)	IL-1B inflam inh -78.2
CN(C)c1ccc(N=Nc2cccc(F)c2)cc1	none
Cc1nn(C)cc1CN1CCC(CO)(CCOc2ccccc2)CC1	none
c1cn2c(NC3CCCCC3)c(-c3ccc(SC4CCCCC4)cc3)nc2cn1	IL-1B inflam inh -63, TGFb inhibitor 2.8µM, HT1080NT lethal inconclusive, HT1080 IDH1KD tx inconclusive
CCS(=O)(=O)c1nc(S(=O)(=O)c2ccc(Cl)cc2)c(NCCCN2CCOCC2)s1	IL-1B inflam inh -51.3
CC(C)C(c1nnnn1C1CCCCC1)N1CCc2ccccc2C1 (configuration not stated)	IL-1B inflam inh -78.5, HT1080NT lethal inconclusive
Cc1ccccc1CNC(=O)C1CCN(c2nnc(C)c3c(C)n(-c4ccccc4)nc23)CC1	none (no result: IL-1B inflam inh, HT1080NT lethal, HT1080 IDH1KD tx, Giardia kill)
COC(=O)c1cccc(NC(=S)NCCC2=CCCCC2)c1	HT1080 IDH1KD tx 21µM
Cc1cc(Br)ccc1NC(=O)c1sc2ncnc(N3CCN(c4ccccn4)CC3)c2c1C	IL-1B inflam inh -77
CC(C)C[C@H]1CN=C(Nc2ccccc2)N1CCCCc1ccccc1	none
O=C(Nc1ccccc1N1CCCCC1)c1ccc(Cl)c([N+](=O)[O-])c1	HT1080NT lethal inconclusive, HT1080 IDH1KD tx inconclusive (no result: IL-1B inflam inh)
CN1CCCC(CC2Oc3ccccc3Sc3ccccc32)C1 (configuration not stated)	IL-1B inflam inh -73, TGFb inhibitor inconclusive, HT1080NT lethal 15µM, HT1080 IDH1KD tx 21µM
COCc1cccc(-c2csc(C(C)(O)c3ccc(OC)cc3)n2)c1 (configuration not stated)	none (no result: Giardia kill)
CC(C)OCCCn1c(SCC(=O)Nc2ccccc2C(F)(F)F)nc2nccnc2c1=O	HepG2 tox 2.5µM
COc1ccc(CC(N)c2csc(Nc3nc(C)cnc3C)n2)cc1 (configuration not stated)	HT1080NT lethal inconclusive, HT1080 IDH1KD tx inconclusive (no result: Giardia kill)
COc1ccc(-n2nc3c(N4CCC(C(=O)NCCc5ccccc5C)CC4)nnc(C)c3c2C)cc1	IL-1B inflam inh -83
CC(=O)c1ccc(Sc2ccccn2)c([N+](=O)[O-])c1	none
CC1(C)Cc2c(ccc3ccccc23)/C(=C/C(=O)N2CCCCC2)N1	IL-1B inflam inh -62.5, TGFb inhibitor inconclusive, HT1080NT lethal inconclusive, HT1080 IDH1KD tx inconclusive
COc1ccc(N2CCN(C(=O)c3oc4ccccc4c3NC(=O)Cc3cccc(OC)c3)CC2)cc1	none
CCOc1ncccc1C(=O)NCc1ccc(OC)cc1	HT1080NT lethal inconclusive, HT1080 IDH1KD tx 8.9µM
O=C(N/N=C/c1ccc2c(c1)OCO2)/C(=C/c1ccc2c(c1)OCO2)NC(=O)c1ccccc1	IL-1B inflam inh inconclusive, TGFb inhibitor inconclusive
CCCCC(=O)NC(c1ccc(Cl)cc1)c1ccc2cccnc2c1O (configuration not stated)	TGFb inhibitor inconclusive, HT1080NT lethal inconclusive, HT1080 IDH1KD tx inconclusive
COc1cc2c(cc1OC)C(c1ccc(Br)cc1)NCC2 (configuration not stated)	IL-1B inflam inh -52
O=[N+]([O-])c1cccc(C=NNc2ccccc2)c1	IL-1B inflam inh -65, HT1080 IDH1KD tx inconclusive
C#CCOCCOCCOCCNc1nc(N2CCN(C(=O)CCCCCCCCCCNC(=O)Cn3cc(C[C@@H](C)O)nn3)CC2)nc(N2CCN(C(=O)CCCCCCCCCCNC(=O)[C@H](CCCCN)n3cc(C[C@@H](C)CC)nn3)CC2)n1	IL-1B inflam inh -77, TGFb inhibitor inconclusive, HT1080NT lethal inconclusive, HT1080 IDH1KD tx 21µM, HepG2 tox 13µM
O=C(Nc1ccc(Nc2ccccc2)cc1)Nc1ccccc1Cl	IL-1B inflam inh inconclusive, TGFb inhibitor inconclusive, HT1080NT lethal inconclusive, HT1080 IDH1KD tx inconclusive
C[C@H](CO)N1C[C@H](C)[C@H](CN(C)S(=O)(=O)c2cn(C)cn2)Oc2ccc(NC(=O)Nc3ccc(C(F)(F)F)cc3)cc2CC1=O	TGFb inhibitor inconclusive, HT1080NT lethal 5.2µM, HT1080 IDH1KD tx 23µM
Cc1ccc2nc3c(cc2c1)CN(Cc1ccco1)C(=NCC1CCCO1)S3 (configuration not stated)	none
C(=NNc1ccc2ccccc2n1)c1ccccn1	TGFb inhibitor inconclusive, HT1080NT lethal 18µM, HT1080 IDH1KD tx 7.3µM (no result: Giardia kill)
CCOc1ccc(S(=O)(=O)N2CCN(C(=O)c3cc(-c4ccccc4)nn3-c3ccccc3)CC2)cc1	TGFb inhibitor inconclusive
COc1ccc(N2CCN(CCC(=O)c3ccc4ccccc4c3)CC2)cc1	IL-1B inflam inh inconclusive, TGFb inhibitor 11.2µM, HT1080NT lethal inconclusive, HT1080 IDH1KD tx inconclusive
Cc1cccc(Oc2coc3cc(OC(=O)c4cccs4)ccc3c2=O)c1	none
CC(C)c1cccc(C(C)C)c1NC(=O)CCl	IL-1B inflam inh -83
COc1ccccc1CNC(=O)CCC1N=C2c3ccccc3N=C(SCc3ccccc3Cl)N2C1=O (configuration not stated)	TGFb inhibitor inconclusive (no result: IL-1B inflam inh, HT1080NT lethal, HT1080 IDH1KD tx, Giardia kill)
COc1ccccc1C1(O)CCN(CC(=O)Nc2nc(-c3ccccc3)cs2)CC1	IL-1B inflam inh -62, TGFb inhibitor inconclusive, HT1080 IDH1KD tx inconclusive
O=C(Oc1c(CN2CCOCC2)cc(Cl)c2cccnc12)c1ccccc1Cl	IL-1B inflam inh -91, TGFb inhibitor inconclusive, HT1080NT lethal inconclusive, HT1080 IDH1KD tx 6.5µM, HepG2 tox 3.5µM
C=CC[C@@H](CC(=O)OC(C)(C)C)C(=O)OC[C@@H]1CCCN1C(=O)[C@@H](CC=C)CC(=O)N(CCO)Cc1ccccc1	IL-1B inflam inh -54.5, HT1080 IDH1KD tx inconclusive
Cc1ccc(C(c2nnnn2CCc2ccccc2)N2CCC(C)CC2)cc1 (configuration not stated)	IL-1B inflam inh -64, TGFb inhibitor inconclusive, HT1080 IDH1KD tx inconclusive
CN(C)c1ccc(NC(=O)Nc2nc(C(N)C3CCCCC3)cs2)cc1 (configuration not stated)	IL-1B inflam inh -60, TGFb inhibitor inconclusive, HT1080NT lethal inconclusive, HT1080 IDH1KD tx inconclusive (no result: Giardia kill)
COc1ccccc1-c1nnc(Sc2nc([N+](=O)[O-])nn2C)o1	IL-1B inflam inh -100, HT1080NT lethal 13µM, HT1080 IDH1KD tx 4µM
CCOc1ccc(Nc2ccnc3cc(Cl)ccc23)cc1	HT1080NT lethal inconclusive, HT1080 IDH1KD tx inconclusive
CC(C)Cn1cnc2c(SCc3ccccc3)nc(N)nc21	IL-1B inflam inh -50
